Screening data as filed in PubChem.
MCF10A rerep: A quantitative high throughput screen for small molecules that induce DNA re-replication in MCF 10a normal breast cells; MCF 10A DNA re-replication, Hoechst nuclear intensity, 48 h; Potency, µM (highest dose often 46.1 µM), actives largely listed as activators; hit rate 2.9% among 350,000; further: nearly all actives have a fitted effect of over 50% in size
VP16 counter: VP16 counterscreen qHTS for inhibitors of ROR gamma transcriptional activity; Potency, µM (doses to about 53.6 µM), actives largely listed as inhibitors; Drosophila S2 Gal4-VP16 UAS-luciferase, luminescence, 20 h; hit rate 3.5% among 310,000;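 further: Gal4-VP16 expression switched on by copper sulfate through the metallothionein promoter; nearly all actives have a fitted effect of over 50% in size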
IL1B secr inh: qHTS for Inhibitors of Inflammasome Signaling: IL-1-beta AlphaLISA Primary Screen; THP-1 LPS/ATP IL-1B secretion, AlphaLISA, 16 h; active compounds read low; activity change, % at 57.5 µM; hit rate 4.7% among 360,000; in the data active means activity change below about -50%; inconclusive means mostly about -30% to -49%
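Secreted IL-1B measured by AlphaLISA bead assay after 16 h compound exposure of THP-1 cells; compounds (final up to 57.5 uM) added 1 h before LPS (250 ng/mL) and ATP (1.25 mM) stimulation; lower signal means less secretion.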
RORgamma inh: qHTS for inhibitors of ROR gamma transcriptional activity. Drosophila S2 Gal4-RORgamma UAS-luciferase reporter, 20 h. AID 2551, 2010. hit rate 5.4% among 310,000. Nuclear receptor ROR-gamma (Mus musculus), P51450. Potency, µM (highest dose often 53.6 µM), hits mostly inhibitors; further: nearly all actives have a fitted effect of over 60% in size
Target sequence (P51450 whole entry, looked up, the tested form may be a part): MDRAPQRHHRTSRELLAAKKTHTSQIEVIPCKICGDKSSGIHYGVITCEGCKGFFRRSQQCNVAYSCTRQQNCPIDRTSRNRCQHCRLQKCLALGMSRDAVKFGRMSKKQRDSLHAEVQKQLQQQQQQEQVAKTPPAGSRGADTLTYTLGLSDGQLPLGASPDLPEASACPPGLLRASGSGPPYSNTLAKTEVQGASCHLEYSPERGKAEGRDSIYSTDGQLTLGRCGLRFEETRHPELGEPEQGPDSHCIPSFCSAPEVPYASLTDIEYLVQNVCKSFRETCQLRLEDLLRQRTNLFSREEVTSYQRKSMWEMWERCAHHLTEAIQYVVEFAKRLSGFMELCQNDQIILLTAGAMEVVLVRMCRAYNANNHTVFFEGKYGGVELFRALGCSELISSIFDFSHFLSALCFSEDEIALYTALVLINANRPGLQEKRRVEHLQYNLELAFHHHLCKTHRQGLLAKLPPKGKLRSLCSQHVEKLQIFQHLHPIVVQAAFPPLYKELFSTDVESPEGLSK
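In this cell-based reporter format, copper sulfate (700 uM final) drives Gal4–ROR gamma fusion expression from a metallothionein promoter in Drosophila Schneider cells; compounds preincubated 1 hr, reporter read after 20 hr at ambient temperature.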
SW480 rerep: A quantitative high throughput screen for small molecules that induce DNA re-replication in SW480 colon adenocarcinoma cells; AID 624297, 2012; hit rate 1.8% among 340,000; Potency, µM (doses to about 46.1 µM), most hits filed as activators; SW480 DNA re-replication, Hoechst DNA content imaging, 48 h; further: nearly all actives have a fitted effect of over 55% in size
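Cells (250 per well) received 23 nL compound or DMSO by pin tool and were kept 48 hr at 37 C, 5% CO2. Nuclei were then stained with Hoechst for 40 min and scanned for DNA content.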
Numbers stand for hits; [ ] = another dose, or the depositor's remark. In the library only some 11% were active in any assay of this set; here they are far more common. Unless noted, the call rests on the fitted dose curve; in most records, active means well fitted curve in the direction sought with a large enough effect; inconclusive means small, poorly fitted or top-dose-only effect, or another doubt; inactive means no such curve, though single readings can be large; an effect the other way counts as inactive or inconclusive.

What do the screens show for `CCOC(=O)CCN1C(=O)[C@H]2[C@H]3[C@H](O)[C@H](O)C/C(=N/OCc4ccccc4)[C@@H]3CC[C@@H]2C1=O`?
VP16 counter: inactive[10 µM]; RORgamma inh: inactive[10 µM]

What do the screens show for `COC(=O)C/C=C\[C@@H](C)[C@@H](/C=N\O[C@@H](C)CN1CCCc2nc(C)c(C)cc21)NS(=O)(=O)c1ccc(C)cc1`?
VP16 counter: inactive[10 µM]; RORgamma inh: inactive[10 µM]

What do the screens show for `Cc1nc2ccccc2c(=O)n1/N=C/c1ccc2ccccc2c1O`?
MCF10A rerep: inactive; VP16 counter: inactive; IL1B secr inh: inactive; RORgamma inh: inactive; SW480 rerep: 16µM

What do the screens show for `COc1ccc(O)c(/C=N/NC(=O)CCC(=O)Nc2cccc(C)c2)c1`?
MCF10A rerep: inconclusive; VP16 counter: inconclusive; IL1B secr inh: inactive; RORgamma inh: 13µM; SW480 rerep: 5.8µM

What do the screens show for `Cc1cc2nc(CSc3ccc(Cl)cc3)cc(=O)n2[nH]1`?
MCF10A rerep: inconclusive; VP16 counter: inconclusive; IL1B secr inh: inactive; RORgamma inh: 11.2µM; SW480 rerep: inconclusive

What do the screens show for `Cc1ccc2ccc(C(Nc3cccc(C(F)(F)F)c3)c3cccnc3)c(O)c2n1` (stereo unspecified)?
MCF10A rerep: inactive; VP16 counter: inconclusive; IL1B secr inh: inactive; RORgamma inh: 7.1µM; SW480 rerep: inactive

How did CCN1C=C(Cc2ccc(OC)cc2)C2=C(C1)C(c1ccc(OC)cc1)C(C#N)=C(N)O2 (stereo unspecified) do in these assays?
MCF10A rerep: inconclusive; VP16 counter: inactive; IL1B secr inh: -60; RORgamma inh: inactive; SW480 rerep: inconclusive

Results for Cc1cc2ccccn2c1C(=S)NC(=O)c1ccccc1 ?
MCF10A rerep: inactive; VP16 counter: 3.55µM; IL1B secr inh: inactive; RORgamma inh: 3.16µM; SW480 rerep: inactive

What do the screens show for `Cc1ccc(-c2csc(N)n2)cc1`?
MCF10A rerep: inactive; IL1B secr inh: inactive; SW480 rerep: inactive

Results for Cc1cccc(-c2nc3cc(NC(=O)C4CCCO4)ccc3o2)c1 (stereo unspecified) ?
MCF10A rerep: inactive; VP16 counter: inconclusive; IL1B secr inh: inactive; RORgamma inh: 0.282µM; SW480 rerep: inactive

Results for O=C(N/N=C/c1cn(-c2ccccc2)nc1-c1ccc(F)cc1)c1ccc2c(c1)OCO2 ?
MCF10A rerep: inactive; VP16 counter: inconclusive; IL1B secr inh: inconclusive; RORgamma inh: 2.24µM; SW480 rerep: inactive

Results for COc1ccc(CN2C(=O)C(CC(=O)NCc3cccc4ccccc34)CC(C(=O)N(C)C)=C2C)cc1 (stereo unspecified) ?
IL1B secr inh: inactive

How did CCOc1ccc2nc(N/C(N)=N/S(=O)(=O)c3ccc(C)cc3)nc(C)c2c1 do in these assays?
IL1B secr inh: inactive

What do the screens show for `COc1ccc2nc(C)cc(NCc3ccc(F)cc3)c2c1`?
MCF10A rerep: 18.4µM; VP16 counter: inactive; IL1B secr inh: -78.8; RORgamma inh: inactive; SW480 rerep: inconclusive

Results for COc1ccc(C2CC(c3ccccc3)=NN2S(=O)(=O)c2ccccc2)cc1 (stereo unspecified) ?
MCF10A rerep: inactive; VP16 counter: 4.5µM; IL1B secr inh: inactive; RORgamma inh: inconclusive; SW480 rerep: inconclusive

Results for O=C(NC(c1ccc(Cl)cc1)c1cc(Cl)c2cccnc2c1O)c1cccnc1 (stereo unspecified) ?
MCF10A rerep: 15µM; VP16 counter: 0.71µM; IL1B secr inh: inconclusive; RORgamma inh: 0.71µM; SW480 rerep: 2.6µM

How did CCc1ccc(CCC(=O)Nc2ncc(Cc3ccccc3Cl)s2)o1 do in these assays?
MCF10A rerep: 1.6µM; VP16 counter: inconclusive; IL1B secr inh: inactive; RORgamma inh: inconclusive; SW480 rerep: 4.6µM

What do the screens show for `O=C1CC(Nc2ccc(N3CCOCC3)cc2)C(=O)N1c1ccccc1` (stereo unspecified)?
MCF10A rerep: 8.2µM; VP16 counter: inactive; IL1B secr inh: inactive; RORgamma inh: inactive; SW480 rerep: inconclusive

Results for Cc1nc(Nc2ccc3c(c2)OCCO3)c2oc3ccccc3c2n1 ?
MCF10A rerep: inconclusive; VP16 counter: inactive; IL1B secr inh: -83.8; RORgamma inh: inactive; SW480 rerep: inconclusive

How did COc1ccc(/C=C/C(=O)Nc2ccccc2C)cc1S(=O)(=O)N1CCOCC1 do in these assays?
MCF10A rerep: inactive; VP16 counter: inactive; IL1B secr inh: inactive; RORgamma inh: inactive; SW480 rerep: inactive

Results for CNC(=S)N/N=C(\C)c1ccc(Cl)s1 ?
MCF10A rerep: inactive; VP16 counter: 1.1µM; IL1B secr inh: inactive; RORgamma inh: 0.4µM; SW480 rerep: inactive

How did CC(C)(C)c1nnc(NC(=O)c2cccs2)s1 do in these assays?
MCF10A rerep: inactive; VP16 counter: inconclusive; IL1B secr inh: inactive; RORgamma inh: 18µM; SW480 rerep: inactive

How did CN(C)C(=O)c1ccc(N/C=C(\C=O)c2nc3ccccc3o2)cc1 do in these assays?
MCF10A rerep: inactive; VP16 counter: inactive; IL1B secr inh: inactive; RORgamma inh: inconclusive; SW480 rerep: inactive

What do the screens show for `CSc1ccc(C(=O)N2CCC(CCC(=O)NCc3ccc(F)cc3)CC2)cc1`?
MCF10A rerep: inactive; VP16 counter: inactive; IL1B secr inh: inactive; RORgamma inh: inactive; SW480 rerep: inactive

Results for COC(C1CCCCC1)C(C)C(OCc1cccc(Br)c1)C(C)CO (stereo unspecified) ?
VP16 counter: inactive[10 µM]; RORgamma inh: inactive[10 µM]

What do the screens show for `CSc1cccc(NC(=S)NCCCN2CCN(c3ccc(F)cc3)CC2)c1`?
MCF10A rerep: inactive; VP16 counter: inconclusive; IL1B secr inh: inactive; RORgamma inh: 6.31µM; SW480 rerep: inactive

What do the screens show for `CC(=O)c1cccc(NC(=O)Cn2nc(-c3ccc(Cl)cc3)ccc2=O)c1`?
MCF10A rerep: 0.581µM; VP16 counter: inactive; IL1B secr inh: inactive; RORgamma inh: inactive; SW480 rerep: inactive

Results for Nc1cc([N+](=O)[O-])ccc1Nc1ccccc1 ?
MCF10A rerep: inactive; VP16 counter: inactive; IL1B secr inh: -103; RORgamma inh: inconclusive; SW480 rerep: inactive

How did COCC(C)NC(=O)COc1ccc(Cl)cc1Cl (stereo unspecified) do in these assays?
MCF10A rerep: inactive; VP16 counter: inactive; IL1B secr inh: inactive; RORgamma inh: inactive; SW480 rerep: inactive

What do the screens show for `C[C@H]1CN([C@@H](C)CO)C(=O)CCCn2cc(nn2)CO[C@@H]1CN(C)C(=O)Nc1cccc(Oc2ccccn2)c1`?
IL1B secr inh: inactive

Results for COc1cc(OC)cc(C(=O)NC2CC3CCC(C2)N3C)c1 (stereo unspecified) ?
MCF10A rerep: inactive; IL1B secr inh: inactive; SW480 rerep: inactive

What do the screens show for `COc1cc(/C=C(/C#N)c2ccccc2)ccc1Oc1ccc([N+](=O)[O-])cn1`?
MCF10A rerep: inactive; VP16 counter: inconclusive; IL1B secr inh: -73.8; RORgamma inh: inconclusive; SW480 rerep: inactive

How did COc1ccc(NS(=O)(=O)c2cn(C)nc2C)cc1 do in these assays?
MCF10A rerep: inactive; VP16 counter: inactive; IL1B secr inh: inactive; RORgamma inh: inactive; SW480 rerep: inactive

Results for CN(C)CCCn1c(SCC(=O)N2c3ccccc3Sc3ccccc32)nc2ccccc2c1=O ?
MCF10A rerep: inconclusive; VP16 counter: inconclusive; IL1B secr inh: -102; RORgamma inh: inactive; SW480 rerep: inconclusive
